In PubChem BioAssay:
The source made the active and inactive calls. Unless noted, the rule behind the calls is not given here.

Key:
[1] = compound effects on lung adenocarcinoma cell viability – A549, calcein-AM fluorescence, 48 h, basal, profiling panel (AID 1162); details: higher = more signal; note: test concentration not given here
[2] = compound effects on differentiated 3T3-L1 adipocyte viability – cell-based, 3T3-L1 adipocytes, calcein-AM fluorescence, 48 h, basal, profiling panel (AID 1163); details: 3T3-L1 adipocytes viability, higher = more signal; note: test concentration not given here
[3] = compound effects on hepatocellular carcinoma cell viability – HepG2, calcein-AM fluorescence, 48 h, basal, profiling panel (AID 1164); details: higher = more signal; note: test concentration not given here
[4] = compound effects on multiple myeloma cell viability – MM1S, calcein-AM fluorescence, 48 h, basal, profiling panel (AID 1165); details: higher = more signal;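 note: viability of MM1S multiple myeloma cells under basal unstimulated conditions; test concentration not given here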
[5] = calcein-AM signal in unstimulated myeloma cells – cell-based, calcein-AM fluorescence, 48 h, PK04 Diversity Set, profiling panel (AID 1166); details: RPMI8226 myeloma viability, higher = more signal;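 note: cells grown under basal conditions without added stimulus; test concentration not given here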
[6] = JC-1 mitochondrial signal, unstimulated HepG2 cells – cell-based, JC-1 fluorescence, 24 h, 100 nL compound, profiling panel (AID 1167); details: HepG2 mitochondrial potential, higher = more signal; note: test concentration not given here
[7] = JC-1 mitochondrial signal, unstimulated adipocytes – cell-based, JC-1 fluorescence, 3T3-L1 adipocytes, 24 h, 100 nL compound, profiling panel (AID 1168); details: JC-1 mitochondrial fluorescence, higher = more signal, called active from +8 up or from −8 down; note: test concentration not given here
[8] = JC-1 mitochondrial signal, unstimulated myeloma cells – cell-based, JC-1 fluorescence, RPMI8226, 24 h, 100 nL compound, profiling panel (AID 1169); details: JC-1 mitochondrial potential fluorescence, higher = more signal; note: test concentration not given here
[9] = JC-1 mitochondrial signal, unstimulated MM1S myeloma – cell-based, JC-1 fluorescence, 24 h, 100 nL compound, profiling panel (AID 1170); details: MM1S mitochondrial potential, higher = more signal; note: test concentration not given here
[10] = resazurin metabolic signal in A549 cells – cell-based, resazurin fluorescence, 24 h, PK04 Diversity Set, profiling panel (AID 1171); details: A549 viability, higher = more signal, called active from +8 up or from −8 down; note: test concentration not given here
[11] = resazurin metabolic signal in HepG2 cells – cell-based, resazurin fluorescence, 24 h, PK04 Diversity Set, profiling panel (AID 1172); details: HepG2 viability, higher = more signal; note: test concentration not given here
[12] = budding yeast growth changes without added modifier – OD600, strain BY4716, 24 h, basal condition, primary screen (AID 1173); details: S. cerevisiae BY4716 growth, OD600, 24 h; higher = more signal, called active from +8 up or from −8 down
[13] = viability profiling in MM1S myeloma cells – cell-based, resazurin fluorescence, basal, 24 h, PK04 Diversity Set, profiling panel (AID 1174); details: higher = more signal, called active from +8 up or from −8 down; note: test concentration not given here
[14] = target: Dihydroorotate dehydrogenase (quinone), mitochondrial (Plasmodium falciparum (isolate 3D7)) (UniProt Q08210); assay: inhibition of P. falciparum DHODH – biochemical, C-terminal His tag, absorbance 600 nm, primary screen (AID 1175); details: PfDHODH enzyme, DCIP absorbance 600 nm; higher = more signal, called active from +8 up or from −8 down;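 note: recombinant parasite enzyme with a five histidine tag at its C terminus; test concentration not given here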
[15] = inhibition of PAO1 biofilm formation – strain PAO1, LB-PBS medium, absorbance 600 nm, primary screen (AID 1176); note: test concentration not given here; details: P. aeruginosa PAO1 growth/biofilm, A600, 12 h; higher = more signal
[16] = growth modulation of vineyard yeast isolate – strain RM11-1a, OD600, basal, 24 h, primary screen (AID 1177);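 note: cultures grown under basal conditions with no added stressor; test concentration not given here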; details: S. cerevisiae RM11-1a growth, OD600, 24 h; higher = more signal, called active from +8 up or from −8 down
[17] = growth of efflux-deficient E. coli DRC39 – strain DRC39, OD650, 24 h, E. coli filamentation inducers, primary screen (AID 1178);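 note: growth measured as culture turbidity by optical density at 650 nm; test concentration not given here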; details: E. coli DRC39 acrAB, higher = more signal, called active from +8 up or from −8 down
[18] = growth of efflux-deficient E. coli DRC39 – strain DRC39, OD650, 48 h, E. coli filamentation inducers, primary screen (AID 1179);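 note: screen aims at cell division blockers that make cells filament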; details: E. coli DRC39 delta-acrAB growth, higher = more signal, called active from +8 up or from −8 down
[19] = viability profiling in RPMI8226 myeloma cells – cell-based, resazurin fluorescence, basal, 24 h, PK04 Diversity Set, profiling panel (AID 1180); details: higher = more signal;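 note: RPMI8826 multiple myeloma cell line at 5000 cells per well; test concentration not given here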
[20] = target: E3 ubiquitin-protein ligase XIAP (Homo sapiens) (UniProt P98170); assay: small molecules binding XIAP protein – biophysical, small-molecule microarray, fluorescence 635 nm, primary screen (AID 1181); details: higher = more signal;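 note: score merges 667 nm emission and signal to noise over triplicate slides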
Chain of E3 ubiquitin-protein ligase XIAP (Homo sapiens) (P98170 whole entry, looked up): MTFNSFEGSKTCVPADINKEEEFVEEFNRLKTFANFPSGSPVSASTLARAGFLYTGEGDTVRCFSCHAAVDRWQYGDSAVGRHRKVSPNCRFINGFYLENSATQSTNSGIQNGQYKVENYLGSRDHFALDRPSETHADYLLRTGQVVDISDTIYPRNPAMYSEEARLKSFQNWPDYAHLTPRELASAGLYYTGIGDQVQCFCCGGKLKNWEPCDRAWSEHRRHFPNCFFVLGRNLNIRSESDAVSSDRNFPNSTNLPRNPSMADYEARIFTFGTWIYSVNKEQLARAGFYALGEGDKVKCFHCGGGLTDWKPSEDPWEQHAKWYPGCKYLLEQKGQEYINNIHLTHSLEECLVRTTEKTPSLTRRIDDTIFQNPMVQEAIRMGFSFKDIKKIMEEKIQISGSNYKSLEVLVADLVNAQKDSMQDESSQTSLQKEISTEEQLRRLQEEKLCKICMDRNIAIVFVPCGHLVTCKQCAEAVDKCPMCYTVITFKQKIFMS

Chain of Dihydroorotate dehydrogenase (quinone), mitochondrial (Plasmodium falciparum (isolate 3D7)) (Q08210 whole entry, looked up): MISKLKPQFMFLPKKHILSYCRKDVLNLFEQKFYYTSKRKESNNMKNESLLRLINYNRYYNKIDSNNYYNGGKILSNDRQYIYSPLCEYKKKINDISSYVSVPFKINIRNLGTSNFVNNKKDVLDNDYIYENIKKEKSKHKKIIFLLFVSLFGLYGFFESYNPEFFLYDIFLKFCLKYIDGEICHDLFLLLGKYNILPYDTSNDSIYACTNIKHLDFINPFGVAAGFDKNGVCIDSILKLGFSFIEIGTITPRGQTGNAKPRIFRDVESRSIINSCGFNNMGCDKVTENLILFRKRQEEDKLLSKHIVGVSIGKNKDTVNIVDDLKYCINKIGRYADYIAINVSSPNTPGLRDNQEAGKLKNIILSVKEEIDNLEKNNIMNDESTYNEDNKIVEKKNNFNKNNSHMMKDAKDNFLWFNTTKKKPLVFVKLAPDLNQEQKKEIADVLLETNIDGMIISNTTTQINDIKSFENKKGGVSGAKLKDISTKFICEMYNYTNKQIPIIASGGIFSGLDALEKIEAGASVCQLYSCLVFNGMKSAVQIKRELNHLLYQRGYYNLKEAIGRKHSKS

Structure (SMILES)	z-score [1]	z-score [2]	z-score [3]	z-score [4]	z-score [5]	z-score [6]	z-score [7]	z-score [8]	z-score [9]	z-score [10]	z-score [11]	z-score [12]	z-score [13]	composite z-score [14]	z-score [15]	z-score [16]	z-score [17]	z-score [18]	z-score [19]	composite z-score [20]
CC1CC/C=C\[C@H]2OC34C=CCN(c5ccc6ccccc6c5)C(=O)[C@H]3N(C(CO)C(C)C)C(=O)[C@@H]4C2C(=O)O1 (stereo not given in full)	0.534	-0.443	0.468	0.36	0.251	0.356	-0.328 (inactive)	0.145	-0.158	-0.294 (inactive)	-0.452	-0.0979 (inactive)	-0.241 (inactive)	-2.17 (inactive)	-0.332 (inactive)	-0.319 (inactive)	0.0932 (inactive)	0.154 (inactive)	-0.315	0.558
CC(C)(C)OC(=O)CC[C@]1(C(=O)NCCN2CCOCC2)N=C(c2ccc(OCCCO)cc2)O[C@H]1c1ccccc1N=[N+]=[N-]	-0.877	0.303	0.309	-0.603	-0.711	1.27	1.21 (inactive)	-0.683	-0.961	-0.201 (inactive)	-0.0231	-0.893 (inactive)	-1.28 (inactive)	0.255 (inactive)	0.494 (inactive)	-0.279 (inactive)	0.23 (inactive)	-0.635 (inactive)	-0.565	-0.16
CCOC(=O)C1=CC[C@@H](c2cc(Cl)ccc2Cl)N(S(=O)(=O)c2ccc(C)cc2)[C@H]1c1ccc(OC)cc1	-0.41	-0.603	0.118	-0.852	0.199	1.17	-1 (inactive)	0.642	-2.07	-0.629 (inactive)	0.292	2.05 (inactive)	-1.34 (inactive)	0.658 (inactive)	0.0767 (inactive)	2.28 (inactive)	-0.61 (inactive)	-1.03 (inactive)	-1.97	0.179
NCCCCCCNC(=O)[C@H]1C[C@H]2C(=O)N[C@@H](Cc3ccccc3)C(=O)N2[C@H]1c1ccc(O)cc1	0.0513	0.565	-0.623	0.675	0.337	-0.424	0.0433 (inactive)	-1	-0.119	1.18 (inactive)	0.614	-0.68 (inactive)	1.58 (inactive)	-1.32 (inactive)	0.118 (inactive)	-1.27 (inactive)	0.279 (inactive)	0.04 (inactive)	1.27	-0.0826
C=C(CCCC)/C(=C/C[C@@H](OC(C)=O)c1ccc(CO)o1)c1cc(C(=O)OC)ccc1OC	0.813	-0.504	0.882	-1.81	-0.564	0.152	-0.573 (inactive)	0.507	-1.36	0.111 (inactive)	-0.345	-1.63 (inactive)	-0.493 (inactive)	-2.63 (inactive)	1.23 (inactive)	0.0168 (inactive)	-0.122 (inactive)	-0.194 (inactive)	0.0716	-0.0367
COc1ccc(NN2C(C(O)c3ccco3)C=CC3C(=O)N(C4CCCCC4)C(=O)C32)cc1 (stereo not given)	-0.181	-0.637	1.37	0.739	-0.023	0.526	-1.23 (inactive)	0.23	-1.23	0.405 (inactive)	0.502	-1.11 (inactive)	-1.59 (inactive)	0.181 (inactive)	0.546 (inactive)	-0.0552 (inactive)	-0.624 (inactive)	-0.109 (inactive)	-1.55	0.065
C[C@]1(C(=O)NCCN2CCOCC2)c2ccccc2C(=O)N(Cc2ccc(OC(F)(F)F)cc2)[C@H]1c1ccc(CO)cc1	0.742	-0.352	0.342	-0.285	0.0667	3.08	-0.446 (inactive)	-0.275	-0.609	0.354 (inactive)	0.209	-0.427 (inactive)	-0.191 (inactive)	-0.277 (inactive)	0.0435 (inactive)	-0.393 (inactive)	0.815 (inactive)	0.121 (inactive)	0.206	-0.0663
CCC[C@@H]1C[C@@]1(CCC)[C@@H](NP(=O)(c1ccccc1)c1ccccc1)c1ccc(Cl)cc1	-1.19	-1.03	-1.99	-1.45	-2.28	-4.09	-0.876 (inactive)	-0.618	-1.81	0.419 (inactive)	0.405	1.3 (inactive)	-0.601 (inactive)	-1.09 (inactive)	0.439 (inactive)	0.525 (inactive)	-0.919 (inactive)	-0.26 (inactive)	-0.519	-0.0374
CCOC(=O)C[C@H]1[C@H](OC(=O)c2ccc(-c3ccccc3)cc2)[C@@H](NC(=O)c2ccc3ccccc3n2)c2cc(OCCCO)ccc2N1C(=O)c1ccccc1	-1.05	0.312	-0.677	0.23	-0.248	1.35	-0.248 (inactive)	0.224	0.0802	0.0216 (inactive)	-0.576	1.11 (inactive)	-0.421 (inactive)	0.421 (inactive)	-0.37 (inactive)	0.97 (inactive)	0.353 (inactive)	0.287 (inactive)	-0.193	-0.286
